High-throughput results (PubChem)
Coupling enz – counter-screen for Giardia aldolase inhibitors: coupling enzyme system; 290,000 tested, 0.67% active; coupling enzyme system counterscreen, AmpLite Red fluorescence; activity change, negative = inhibition, % at 58.2 µM, hits read low; in the data active means activity change below about -30%
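First, compound is pin-transferred into glyceraldehyde-3-phosphate coupling-enzyme reagent at 57.5 uM final and held 10 min at RT. Next, substrate, coupling system and AmpLite Red are added. After 20 min RT, fluorescence (525/598 nm) is read.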
TrxR1 substrate – substrates of rat thioredoxin reductase 1 | O89049 | purified TrxR1 substrate turnover, NADPH consumption readout | Potency, µM (top dose mostly 114 µM), without a hit: top-dose activity change, negative = substrate turnover | 390,000 tested, 0.01% active | AID 588456; further: potency means the concentration at half of the fitted maximal effect; nearly all actives have a fitted effect of over 50% in size
Target sequence (O89049 whole entry, looked up): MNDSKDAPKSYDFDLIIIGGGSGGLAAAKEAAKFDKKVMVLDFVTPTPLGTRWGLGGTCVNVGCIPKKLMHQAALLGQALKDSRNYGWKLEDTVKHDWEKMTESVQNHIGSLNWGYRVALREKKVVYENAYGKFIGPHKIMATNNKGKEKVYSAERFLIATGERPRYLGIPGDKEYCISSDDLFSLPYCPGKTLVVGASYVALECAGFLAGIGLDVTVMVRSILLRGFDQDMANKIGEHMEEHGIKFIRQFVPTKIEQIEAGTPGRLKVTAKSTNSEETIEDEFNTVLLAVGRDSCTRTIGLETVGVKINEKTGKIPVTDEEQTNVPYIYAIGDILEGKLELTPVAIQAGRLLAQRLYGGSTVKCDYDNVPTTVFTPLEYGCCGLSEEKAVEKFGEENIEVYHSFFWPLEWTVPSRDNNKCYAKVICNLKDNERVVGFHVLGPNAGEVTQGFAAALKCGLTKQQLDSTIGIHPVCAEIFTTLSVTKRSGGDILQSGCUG
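Rat TrxR1, dispensed at 90 nM, was prereduced with 400 uM NADPH (final) for 5 min at ~22 deg C, then incubated with compound 15 min before 400 uM selenite. A first-read NADPH fluorescence drop versus no-compound background flagged substrates.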
rTrxR1 inhibitor – rat TrxR1 inhibition; AID 588453; recombinant rTrxR1, NADPH fluorescence consumption, selenite substrate; Potency, µM (doses to about 114 µM), for inactives: at the highest dose activity change, negative = inhibition, hits mostly inhibitors; O89049; 390,000 tested, 1% active; further: potency means the concentration at half of the fitted maximal effect; nearly all actives have a fitted effect of over 65% in size
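Rat TrxR1 (90 nM in the dispensed reagent) was pre-reduced with 400 uM NADPH for 5 min at room temperature, then incubated with compound for 15 min. After 400 uM selenite was added, NADPH fluorescence (Ex 340/Em 450 nm) was followed for 8 min.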
Eya2 inh – blocks the phosphatase activity of human Eya2; O00167; recombinant Eya2, OMFP fluorescence dephosphorylation (OMFP is methylfluorescein phosphate); 330,000 tested, 0.006% active; Potency, µM (highest dose often 76.9 µM), without a hit: at the highest dose activity, negative = inhibition, usual class: inhibitors; further: potency means the concentration at half of the fitted maximal effect
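Eya2 (0.2 uM) preincubated 10 min at ambient with compound, then OMFP substrate added at 50 uM; 10 min reaction in 50 mM HEPES pH 7.5, 50 mM NaCl, 5 uM MgCl2, 0.05% BSA, 1 mM DTT. Fluorescence read at Ex 485/Em 525 nm.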
IDH1 R132H inh – inhibitors of human mutant IDH1 R132H | O75874 | IDH1-R132H enzyme, NADPH consumption, diaphorase/resazurin fluorescence | Potency, µM (titrated, usually from 76.6 µM), for inactives: top-dose activity change, negative = inhibition, usual class: inhibitors | 390,000 tested, 0.093% active | AID 602179; further: potency means the concentration at half of the fitted maximal effect; nearly all actives have a fitted effect of over 65% in size
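IDH1-R132H (0.5 ug/mL dispensed) in pH 7.5 Tris buffer was preincubated 30 min with compound, then given a substrate mix of 0.016 mM NADPH and 2 mM alpha-KG for 80 min at room temperature; remaining NADPH was read by diaphorase/resazurin fluorescence.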
* marks the source's active call; other numbers are inactive results; ? = inconclusive; · = not tested or not shown; [ ] = dose if it differs, or a comment. Only some compounds are listed: those with a hit (about 1.5% of all), similar ones and a draw of the others. Unless noted, the call rests on the fitted dose curve; in most records, active means well fitted curve in the direction sought with a large enough effect; inconclusive means small, poorly fitted or top-dose-only effect, or another doubt; inactive means no such curve, though single readings can be large; an effect the other way counts as inactive or inconclusive. On the % scale 0 is the no-effect control and ±100 the full control effect.

SMILES	Coupling enz	TrxR1 substrate	rTrxR1 inhibitor	Eya2 inh	IDH1 R132H inh
CCOc1ccc(NC(=O)c2nc(S(=O)(=O)Cc3ccccc3F)ncc2Cl)cc1	·	6.6%	1.78µM*	·	-19.7%
C=C1C=CS(=O)(=O)N(Cc2ccccc2)C1	5.1	8.3%	35.5µM*	·	·
CC(=O)OCC1=C(C(=O)O)N2C(=O)[C@@H](NC(=O)Cc3ccccc3)[C@H]2SC1	·	4.8%[57.1 µM]	?	·	6.9%
Cc1cc(S(=O)(=O)N2CCCC2)ccc1OCC(=O)NCc1ccco1	1.6	10.5%	10µM*	-6.1%	-0.9%
Oc1c(C(c2cccs2)N2CCN(c3ccccc3)CC2)ccc2cccnc12 (centres undefined)	2.0	·	·	·	·
COc1ccc(OC)c(NC(=O)CSc2ccc(-c3ccco3)nn2)c1	·	-4.5%	3.98µM*	-3.2%	-1.5%
O=C1CCSC2(C(=O)N(Cc3ccc(F)cc3)c3ccccc32)N1c1ccccc1 (centres undefined)	·	6.1%	29.6%	·	?
CC1=C(C)/C(=N\OS(=O)(=O)c2ccc(C)cc2)C=CC1=O	-85.0*	-11.5%	?	4.8%	18.6%
COc1ccc(C(=O)n2nnc3ccccc32)cc1OC	0.3	-5.6%	3.16µM*	-7.2%	2.5%
Cc1ccnc(NC(c2ccccc2O)c2oc(CO)cc(=O)c2O)c1 (centres undefined)	-32.9*	2.7%	?	18.6%	-7.9%
Nc1cc(N)cc(N)c1	·	25.1µM*	39.8µM*	·	·
[O-][n+]1c2c(c3c4non(O)c4ccc31)CCCC2	-0.3	4.7%	1.0%	9.0%	2.2%
CC(C)c1nc2sc3c(NCc4ccccc4)ncnc3c2c2c1COC(C)(C)C2	-1.2	4.0%	7.5%	1.5%	2.0%
COc1ccc(N(C(=O)Cc2cccs2)C(C(=O)NC2CCCC2)c2ccncc2)cc1OC (centres undefined)	2.4	11.7%[0.0914 µM]	18.6%[57.1 µM]	-15.8%	24.8%
C=C1CC(Cn2cc(Br)c(=O)[nH]c2=O)(c2ccc(-c3ccccc3)cc2)OC1=O (centres undefined)	·	-1.1%	7.08µM*	·	?
CN(C)C(=O)c1ccc2c(c1[N+](=O)[O-])C(=O)c1ccccc1C2=O	-43.2*	-12.4%	-15.1%	5.7%	3.2%
COc1ccc(Cn2c(C)ccc2C)cc1	0.7	-0.9%	31.6µM*	3.9%	3.9%
CCc1ccc(NC2=CC(=O)C(=O)c3ccccc32)cc1	·	-16.3%	-13.8%	-14.6%	0.0%
O=C(CCl)Nc1cccc(S(=O)(=O)NC2=NCCCCC2)c1	·	-4.5%	17.8µM*	1.6%	-9.5%
Cc1ccc(Nc2cc(C)c3c(O)cccc3n2)cc1C	-36.7*	-7.6%	-16.4%	-9.7%	67.9%
O=C(C[n+]1cccc(I)c1)c1ccc(F)cc1	·	5.8%	4.1%	·	·
[O-][N+]12CCCc3cccc(c31)CCC2	·	10.6%	2.2%	·	·
COCCn1nnnc1C(c1cc2cc(C)cc(C)c2[nH]c1=O)N1CCN(c2ccccc2F)CC1 (centres undefined)	-16.3	12.7%	?	-38.7%	7.8%
Cc1cc(/C=C/c2ccnc3ccccc23)ccc1N	·	-9.1%	-5.1%	·	·
Cc1cc(C)c2nc(N(CCCN(C)C)C(=O)c3ccc4c(c3)CCCC4)sc2c1	·	-6.8%	-11.3%	-18.2%	9.8%
SMILES	Coupling enz	TrxR1 substrate	rTrxR1 inhibitor	Eya2 inh	IDH1 R132H inh
CS(=O)(=O)c1ncc(Cl)c(C(=O)N(Cc2ccc(Cl)cc2)Cc2ccco2)n1	·	12.4%	0.708µM*	·	0.0%
O=C(CCNc1ccc(Br)cc1)c1cccc([N+](=O)[O-])c1	-1.0	-4.6%	15.8µM*	2.3%	5.1%
O=C(Cc1ccccc1)NCC(=O)OCC(=O)c1cccc2ccccc12	·	-7.7%	8.9%	·	·
Cc1ccc(CN(C)C(=O)c2cccc(S(=O)(=O)N3CCc4ccccc4C3)c2)o1	·	2.5%	39.8µM*	-27.9%	-6.8%
CCCCn1c(CCC(=O)O)ccc1-c1cccs1	8.3	14.1%	35.5µM*	13.5%	-11.2%
Cc1ccc(-c2csc(NC(=O)/C=C/c3ccco3)c2C(=O)O)cc1	-28.7	-6.5%	35.5µM*	-7.5%	35.9%
COc1cccc(/C(O)=C/C(=O)C(=O)Nc2ccc(S(=O)(=O)NC(C)=O)cc2)c1	5.2	-19.2%	22.4µM*	0.1%	3.1%
CCOC(=O)c1c(NC(C)=O)sc2c1CCC(C=O)=C2Sc1ccccc1	-0.2	5.8%	1.26µM*	36.6%	0.0%
O=C1C(c2[nH]c3ccc(S(=O)(=O)O)cc3c2O)=Nc2ccc(S(=O)(=O)O)cc21	-37.5*	11.5%	-5.2%	·	·
CCCCS(=O)(=O)c1oc(-c2ccc(F)cc2)nc1S(=O)(=O)c1ccc(C)cc1	·	6.0%	1.41µM*	·	-3.4%
COc1ccc(OC)c(/C=C/c2cc3ccccc3cn2)c1	·	-2.6%	3.1%	·	·
O=C(C[n+]1ccccc1Cl)c1ccccc1	·	5.4%	6.0%	·	·
COc1ccc(-c2csc(-c3ccc(O)cc3)n2)cc1	6.6	2.4%	56.2µM*	-16.2%	-10.5%
CC(=O)Nc1cccc(C(=O)/C=C/c2ccco2)c1	-0.3	-13.4%	?	-6.1%	-0.5%
COC(=O)C1Cc2ccccc2CN1C(=O)CCl (centres undefined)	-1.8	6.9%[57.1 µM]	14.1µM*	5.2%	21.5%
CC[C@H](C)[C@H](NC(=O)[C@H](Cc1ccc(O)cc1)NC(=O)[C@H](Cc1cnc[nH]1)NC(=O)[C@H](CCCNC(=N)N)NC(=O)[C@H](CC(C)C)NC(=O)[C@H](C)NC(=O)[C@H](CO)NC(=O)[C@H](Cc1ccc(O)cc1)NC(=O)[C@H](Cc1ccc(O)cc1)NC(=O)[C@H](CCCNC(=N)N)NC(=O)[C@H](C)NC(=O)[C@H](CCSC)NC(=O)[C@H](CC(=O)O)NC(=O)[C@H](CCC(=O)O)NC(=O)[C@H](C)NC(=O)[C@@H]1CCCN1)C(=O)N[C@@H](CC(N)=O)C(=O)N[C@@H](CC(C)C)C(=O)N[C@H](C(=O)N[C@H](C(=O)N[C@@H](CCCNC(=N)N)C(=O)N[C@@H](CCC(N)=O)C(=O)N[C@@H](CCCNC(=N)N)C(=O)N[C@@H](Cc1ccc(O)cc1)C(N)=O)[C@@H](C)O)[C@@H](C)CC	0.2	·	·	·	·
CN(C)CCCN(C(=O)CCOc1ccccc1)c1nc2ccc(F)cc2s1	0.2	-3.4%	0.631µM*	7.4%	5.1%
OCC(CO)(CO)N=Cc1c(O)ccc2ccccc12	-28.0	-1.5%	7.0%	8.4%	22.0%
CCN1CCN(C(=O)c2ccc3c(c2)N(Cc2ccc(C)cc2)CCS3)CC1	2.2	14.0%	4.8%	2.5%	11.3%
C=CCn1c(SCC(C)=O)nc2scc(-c3ccc(C)o3)c2c1=O	1.8	6.4%[57.1 µM]	-63.9%	-0.7%	1.3%
O=C(Cc1ccccc1)Nc1sc2c(c1C(=O)Nc1ccc(Cl)cc1)CCCC2	·	-4.8%	9.6%	·	5.6%
O=C(Nc1ccccc1)c1nc(S(=O)(=O)Cc2ccccc2F)ncc1Cl	·	9.2%	?	·	·
CCCCC/C=C\C\C=C/C=C/C=C/[C@@H](SCC(N)C(=O)NCC(=O)O)[C@@H](O)CCCC(=O)O (some centres undefined)	-5.8	·	·	·	·
